Assay results published in PubChem BioAssay (EPA / NIEHS).
Values joined by “and” are separate entries in the source; they are usually repeats but may differ in a detail not shown here. Equal values may be shown once. More than one record can exist for a structure, and the calls need not agree. Active and inactive are the calls of the source. Rule for the calls: active = hit-call score of the fitted dose curve at least 0.9, where 1 is the maximum; inactive = score below 0.9.

Columns and labels:
[1] = biological target: CCAAT/enhancer-binding protein beta (Homo sapiens) (UniProt P17676); experiment: ATG_C_EBP_CIS: Attagene CIS-FACTORIAL HepG2 Assay for human CCAAT/Enhancer Binding Protein (C/EBP) beta (AID 2282927); settings: HepG2 Attagene cis-factorial transcription factor reporter; actives raise or lower the signal
CCAAT/enhancer-binding protein beta (Homo sapiens), sequence (P17676 whole entry, looked up, the tested form may be a part): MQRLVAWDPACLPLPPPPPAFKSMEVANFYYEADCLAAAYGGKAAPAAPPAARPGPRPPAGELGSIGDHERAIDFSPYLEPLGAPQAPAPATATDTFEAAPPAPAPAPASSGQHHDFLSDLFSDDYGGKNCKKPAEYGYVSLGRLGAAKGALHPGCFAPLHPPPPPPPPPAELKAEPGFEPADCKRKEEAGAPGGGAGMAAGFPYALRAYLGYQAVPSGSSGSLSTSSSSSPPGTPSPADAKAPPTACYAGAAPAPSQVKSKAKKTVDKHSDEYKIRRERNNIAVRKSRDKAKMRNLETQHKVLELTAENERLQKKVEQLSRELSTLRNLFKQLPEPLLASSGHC
Summary of the method: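 Endogenous C/EBPb-driven reporter transcripts measured in transfected human HepG2 cells at 24 h via RT-PCR and capillary electrophoresis of labelled fragments. Activity fitted in both directions relative to DMSO baseline.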

[2] = ATG_CMV_CIS: Attagene CIS-FACTORIAL HepG2 Assay for human CMV (Internal Marker) (AID 2282928); settings: HepG2 CMV promoter reporter, transcription factor profiling; actives raise or lower the signal;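 note: endpoint acts as a background internal control marker rather than a target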
Summary of the method: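 Cell system: HepG2, transiently transfected multiple reporter units under cis promoters. Exposure: 24 h. Detection: RT-PCR, FAM labeling, HpaI digestion, capillary electrophoresis. Analysis: bidirectional, DMSO baseline.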

[3] = ATG_DR4_LXR_CIS: Attagene CIS-FACTORIAL HepG2 Assay for human Liver X Receptor (LXR), DR4 submotif (AID 2282929); settings: HepG2 Attagene DR4 cis-reporter, mRNA transcription; actives raise or lower the signal
Summary of the method: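 Endogenous factor activity at a DR4 cis-element is read as reporter mRNA in transiently transfected HepG2 cells. Exposure lasts 24 h; transcripts are amplified, fluorescently labelled and sized by capillary electrophoresis, with DMSO as baseline.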

[4] = biological target: Aryl hydrocarbon receptor (Homo sapiens) (UniProt P35869); experiment: ATG_Ahr_CIS: Attagene CIS-FACTORIAL HepG2 Assay for human Aryl Hydrocarbon Receptor (Ahr) (AID 2282930); settings: HepG2 AhR cis-factorial reporter transcription; actives raise or lower the signal
Aryl hydrocarbon receptor (Homo sapiens), sequence (P35869 whole entry, looked up): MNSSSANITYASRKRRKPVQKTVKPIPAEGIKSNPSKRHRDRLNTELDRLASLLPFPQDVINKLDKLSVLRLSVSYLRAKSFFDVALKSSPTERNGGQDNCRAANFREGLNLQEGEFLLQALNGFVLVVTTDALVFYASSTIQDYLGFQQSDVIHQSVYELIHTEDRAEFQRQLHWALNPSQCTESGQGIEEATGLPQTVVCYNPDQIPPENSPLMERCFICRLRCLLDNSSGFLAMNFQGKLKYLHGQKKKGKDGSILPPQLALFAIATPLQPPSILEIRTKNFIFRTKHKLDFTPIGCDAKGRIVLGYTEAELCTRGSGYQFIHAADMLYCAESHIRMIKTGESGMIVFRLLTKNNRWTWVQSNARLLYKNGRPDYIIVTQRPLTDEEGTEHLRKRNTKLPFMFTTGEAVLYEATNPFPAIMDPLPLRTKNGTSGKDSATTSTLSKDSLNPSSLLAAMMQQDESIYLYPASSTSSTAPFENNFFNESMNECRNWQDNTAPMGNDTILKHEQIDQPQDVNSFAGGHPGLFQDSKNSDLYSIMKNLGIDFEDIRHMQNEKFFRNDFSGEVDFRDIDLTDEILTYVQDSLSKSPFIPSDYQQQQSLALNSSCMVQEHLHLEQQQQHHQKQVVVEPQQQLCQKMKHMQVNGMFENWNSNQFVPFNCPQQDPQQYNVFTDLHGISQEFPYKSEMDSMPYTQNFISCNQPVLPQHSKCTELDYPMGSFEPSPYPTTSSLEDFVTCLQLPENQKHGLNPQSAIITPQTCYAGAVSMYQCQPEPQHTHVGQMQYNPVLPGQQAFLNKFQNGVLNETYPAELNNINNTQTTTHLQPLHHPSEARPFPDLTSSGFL
Summary of the method: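 Reporter mRNA levels, quantified by RT-PCR and fluorescent capillary electrophoresis, reflect endogenous AhR transcriptional activity in HepG2 cells carrying transfected cis-promoter reporter constructs. Readout at 24 h post-dose; gain or loss fitted against DMSO baseline.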

[5] = ATG_AP_1_CIS: Attagene CIS-FACTORIAL HepG2 Assay for human Activator Protein 1 (AP-1) (AID 2282931); settings: HepG2 Attagene cis-factorial AP-1 reporter mRNA; actives raise or lower the signal
Summary of the method: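 Fluorescence of labelled PCR fragments separated by capillary electrophoresis gives reporter mRNA levels. HepG2 with transfected cis-regulated reporter units, 24 h exposure; DMSO serves as baseline for bidirectional curve fits.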

[6] = ATG_AP_2_CIS: Attagene CIS-FACTORIAL HepG2 Assay for human Activator Protein 2 (AP-2) (AID 2282932); settings: HepG2 AP-2 cis-reporter, Attagene transcription factor profiling; actives raise or lower the signal
Summary of the method: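 HepG2, transient MRTU transfection, cis-regulated reporters; 24 h compound exposure; RNA isolated, RT-PCR, 6-FAM labelling, HpaI digest, CE fluorescence. DMSO = negative control/baseline, bidirectional fit.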

[7] = ATG_BRE_CIS: Attagene CIS-FACTORIAL HepG2 Assay for human Bone Morphogenetic Protein (BMP) Response Element (BRE) (AID 2282933); settings: HepG2 BMP response element reporter, Attagene transcription factor profiling; actives raise or lower the signal
Summary of the method: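 Endogenous transcription factor activity read in transiently transfected HepG2 cells after 24 h chemical exposure. Bidirectional curve fitting against DMSO; readout is reporter transcript level by RT-PCR with capillary electrophoresis of labelled products.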

[8] = biological target: Retinoic acid receptor alpha (Homo sapiens) (UniProt P10276); experiment: ATG_DR5_RAR_CIS: Attagene CIS-FACTORIAL HepG2 Assay for human Retinoic Acid Receptor Alpha (RARE), DR5 submotif (AID 2282934); settings: HepG2 Attagene cis-factorial RARE DR5 reporter, mRNA; actives raise or lower the signal
Retinoic acid receptor alpha (Homo sapiens), sequence (P10276 whole entry, looked up): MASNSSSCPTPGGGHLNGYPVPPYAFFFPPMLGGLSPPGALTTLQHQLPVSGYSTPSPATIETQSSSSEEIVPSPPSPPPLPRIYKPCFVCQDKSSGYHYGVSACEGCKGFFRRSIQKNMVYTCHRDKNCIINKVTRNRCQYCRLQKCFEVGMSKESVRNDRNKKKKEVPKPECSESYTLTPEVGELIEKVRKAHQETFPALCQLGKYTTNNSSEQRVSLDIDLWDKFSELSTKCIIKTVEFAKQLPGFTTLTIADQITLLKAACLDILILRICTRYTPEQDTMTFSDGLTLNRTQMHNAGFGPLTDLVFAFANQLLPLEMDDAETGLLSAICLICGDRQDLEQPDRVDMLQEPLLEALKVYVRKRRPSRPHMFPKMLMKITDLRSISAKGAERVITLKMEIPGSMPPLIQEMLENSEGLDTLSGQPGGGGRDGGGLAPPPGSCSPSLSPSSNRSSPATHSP
Summary of the method: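 Reporter transcripts from a DR5-regulated unit, measured via RT-PCR plus capillary electrophoresis, reflect endogenous RAR activity in transiently transfected human HepG2 liver cells. Exposure lasted 24 h; gain or loss of signal scored against DMSO.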

[9] = biological target: Transcription factor E2F1 (Homo sapiens) (UniProt Q01094); experiment: ATG_E2F_CIS: Attagene CIS-FACTORIAL HepG2 Assay for human E2F Transcription Factor 1 (AID 2282935); settings: HepG2 Attagene cis-reporter, E2F reporter RNA transcripts; actives raise or lower the signal
Transcription factor E2F1 (Homo sapiens), sequence (Q01094 whole entry, looked up): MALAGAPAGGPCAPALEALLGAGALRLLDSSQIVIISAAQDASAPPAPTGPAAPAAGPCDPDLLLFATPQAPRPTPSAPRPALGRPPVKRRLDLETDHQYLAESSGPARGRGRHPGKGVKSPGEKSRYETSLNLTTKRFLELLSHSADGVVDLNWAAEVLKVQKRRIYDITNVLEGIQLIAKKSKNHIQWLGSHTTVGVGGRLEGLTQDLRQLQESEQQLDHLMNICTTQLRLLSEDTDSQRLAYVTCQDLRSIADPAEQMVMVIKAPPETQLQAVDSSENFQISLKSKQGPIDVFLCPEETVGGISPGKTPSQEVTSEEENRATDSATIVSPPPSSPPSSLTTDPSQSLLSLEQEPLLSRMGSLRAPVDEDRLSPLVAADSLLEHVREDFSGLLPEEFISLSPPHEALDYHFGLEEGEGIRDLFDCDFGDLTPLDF
Summary of the method: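 Cis-element reporter mRNA induction in transiently transfected HepG2, 24 h exposure. Activity fitted in both directions relative to DMSO negative control.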

[10] = ATG_E_Box_CIS: Attagene CIS-FACTORIAL HepG2 Assay for human Enhancer Box (E-box) (AID 2282936); settings: HepG2 E-box cis-reporter transcription, actives raise or lower the signal
Summary of the method: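 Cells: HepG2 (human liver), transient MRTU transfection. Exposure 24 h. RNA → oligo(dT) RT → PCR → 6-FAM label → HpaI → CE. Activity fitted both directions relative to DMSO.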

[11] = ATG_M_61_CIS: Attagene CIS-FACTORIAL HepG2 Assay for M61 Transcription Factor (Internal Marker) (AID 2282937); settings: HepG2 Attagene CIS-FACTORIAL M61 internal marker reporter; actives raise or lower the signal
Summary of the method: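 This endpoint serves as an internal background control within a multiplexed HepG2 cis-reporter panel. Cells are exposed for 24 h; reporter mRNA is amplified, fluorescently labelled and sized by capillary electrophoresis, with DMSO as negative control.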

[12] = ATG_EGR_CIS: Attagene CIS-FACTORIAL HepG2 Assay for human Early Growth Response 1 (EGR1) (AID 2282938); settings: HepG2 Attagene CIS-FACTORIAL EGR reporter mRNA; actives raise or lower the signal
Summary of the method: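 HepG2, transient MRTU transfection (cis promoters), 24 h compound. RNA → RT (oligo-dT) → PCR → 6-FAM labelling → HpaI cut → CE fluorescence. Bidirectional fit, DMSO baseline.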

[13] = ATG_M_19_CIS: Attagene CIS-FACTORIAL HepG2 Assay for M19 Transcription Factor (Internal Marker) (AID 2282939); settings: HepG2 Attagene CIS-FACTORIAL M19 internal marker reporter; actives raise or lower the signal
Summary of the method: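 Internal marker readout, fitted in both directions against DMSO, from HepG2 cells carrying transfected cis-element reporter constructs; RT-PCR and capillary electrophoresis of reporter mRNA after 24 h exposure.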

[14] = ATG_Ets_CIS: Attagene CIS-FACTORIAL HepG2 Assay for human Erythroblast Transformation Specific (ETS) (AID 2282941); settings: HepG2 ETS cis-reporter transcription, actives raise or lower the signal
Summary of the method: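 After transient cis-reporter transfection, HepG2 cells receive test chemical for 24 h. Reporter mRNA levels, measured by RT-PCR and capillary electrophoresis fluorescence, are analysed bidirectionally relative to the DMSO baseline.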

[15] = biological target: Hepatocyte nuclear factor 3-beta (Homo sapiens) (UniProt Q9Y261); experiment: ATG_FoxA2_CIS: Attagene CIS-FACTORIAL HepG2 Assay for human Forkhead box A2 (FOXA2) (AID 2282942); settings: HepG2 cis-reporter transcription factor activity, 24 h; actives raise or lower the signal
Hepatocyte nuclear factor 3-beta (Homo sapiens), sequence (Q9Y261 whole entry, looked up): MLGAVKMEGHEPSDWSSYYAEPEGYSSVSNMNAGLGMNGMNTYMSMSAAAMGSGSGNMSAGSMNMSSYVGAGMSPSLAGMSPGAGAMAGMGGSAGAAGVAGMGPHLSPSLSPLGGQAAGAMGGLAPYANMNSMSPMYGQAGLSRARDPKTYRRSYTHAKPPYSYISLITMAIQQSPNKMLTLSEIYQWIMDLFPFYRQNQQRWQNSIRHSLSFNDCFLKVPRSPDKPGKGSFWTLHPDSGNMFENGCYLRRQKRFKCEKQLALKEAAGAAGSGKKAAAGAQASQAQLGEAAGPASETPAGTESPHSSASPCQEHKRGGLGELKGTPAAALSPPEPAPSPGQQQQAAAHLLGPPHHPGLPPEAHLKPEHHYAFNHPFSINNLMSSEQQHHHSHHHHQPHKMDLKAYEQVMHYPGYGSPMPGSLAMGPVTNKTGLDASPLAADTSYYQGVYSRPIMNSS
Summary of the method: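 Cells: HepG2, transient multiplex reporter transfection. Exposure 24 h. Detection: reporter-specific RT-PCR, fluorescent labelling, restriction digest, capillary electrophoresis. Analysis: bidirectional curve fit, DMSO as negative control.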

[16] = ATG_FoxO_CIS: Attagene CIS-FACTORIAL HepG2 Assay for human Forkhead box O (FoxO) (AID 2282943); settings: HepG2 Attagene cis-reporter, FoxO element, mRNA; actives raise or lower the signal
Summary of the method: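 Endogenous transcription factor activity read from multiplexed cis-promoter reporter transcripts in transiently transfected HepG2, 24 h after dosing. Reporter RNA measured via RT-PCR plus capillary electrophoresis of FAM-labeled products; gain or loss relative to DMSO.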

[17] = ATG_GLI_CIS: Attagene CIS-FACTORIAL HepG2 Assay for human Zinc Finger Protein GLI1 (AID 2282945); settings: HepG2, Attagene cis-factorial reporter mRNA, GLI element; actives raise or lower the signal
Summary of the method: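 Bidirectional curve fits relative to DMSO, using reporter mRNA levels from RT-PCR plus capillary electrophoresis. Cells were HepG2 transiently carrying cis-regulated reporter constructs, harvested 24 h after dosing.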

[18] = biological target: Bile acid receptor (Homo sapiens) (UniProt Q96RI1); experiment: ATG_IR1_CIS: Attagene CIS-FACTORIAL HepG2 Assay for human Nuclear Receptor Subfamily 1 Group H Member 4 (NR1H4), IR1 submotif (AID 2282946); settings: IR1 reporter transcription, actives raise or lower the signal
Bile acid receptor (Homo sapiens), sequence (Q96RI1 whole entry, looked up, the tested form may be a part): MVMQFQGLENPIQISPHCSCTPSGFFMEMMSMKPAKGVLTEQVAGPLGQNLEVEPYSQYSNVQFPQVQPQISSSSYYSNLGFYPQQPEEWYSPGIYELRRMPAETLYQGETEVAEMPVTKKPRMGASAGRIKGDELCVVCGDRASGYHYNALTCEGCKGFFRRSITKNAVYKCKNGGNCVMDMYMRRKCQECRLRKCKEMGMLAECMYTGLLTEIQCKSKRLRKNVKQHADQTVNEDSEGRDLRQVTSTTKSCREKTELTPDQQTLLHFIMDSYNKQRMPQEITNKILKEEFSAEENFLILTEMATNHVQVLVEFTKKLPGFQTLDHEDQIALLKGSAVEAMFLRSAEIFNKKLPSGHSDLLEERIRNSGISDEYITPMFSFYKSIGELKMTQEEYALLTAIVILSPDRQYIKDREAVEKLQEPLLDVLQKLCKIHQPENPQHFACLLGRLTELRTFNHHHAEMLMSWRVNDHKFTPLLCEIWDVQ
Summary of the method: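 Cells (human HepG2) carry transiently transfected cis-promoter reporter transcription units. Compounds are incubated 24 h, total RNA is reverse-transcribed and amplified, and labelled fragments are resolved by capillary electrophoresis. Curves use DMSO as baseline.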

[19] = ATG_ERE_CIS: Attagene CIS-FACTORIAL HepG2 Assay for Estrogen Response Element (ERE) (AID 2282940); settings: HepG2 ERE cis-reporter, Attagene RNA transcript; actives raise or lower the signal
Summary of the method: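 After 24 h compound treatment, RNA from transfected HepG2 cells was reverse-transcribed, reporter cDNA PCR-amplified, FAM-labelled, HpaI-cut and resolved by capillary electrophoresis. ERE-driven cis reporter transcripts reflect endogenous factors; gain or loss scored against DMSO.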

[20] = ATG_GATA_CIS: Attagene CIS-FACTORIAL HepG2 Assay for human GATA Binding Protein (AID 2282944); settings: HepG2 GATA cis-element reporter, Attagene multiplex mRNA; actives raise or lower the signal
Summary of the method: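 Reporter transcripts from a GATA cis-regulated unit, among multiplexed reporters in transfected HepG2 cells, were measured by RT-PCR with capillary electrophoresis after 24 h dosing. Induction or loss scored relative to DMSO.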

Measured: AC50

[O-][Cl+2]([O-])O
not listed: [19] | [20]
inactive: all other assays above

COc1cc2c(cc1OC)[C@@]13CCN4CC5=CCO[C@H]6CC(=O)N2[C@H]1[C@H]6[C@H]5C[C@H]43
not listed: [18]
inactive: all other assays above

CCOP(=S)(OCC)Oc1ccc(S(C)=O)cc1 (stereo unspecified)
active: [4] 32.5 µM
not listed: [14] | [18] | [19]
inactive: all other assays above

CC(C)OC(=O)Nc1ccccc1
not listed: [18]
inactive: all other assays above

C[C@@H]1C[C@@H]([C@H](O)CC2CC(=O)NC(=O)C2)C(=O)[C@@H](C)C1
active: [1] 1.31 µM [middle of 4 runs] | [2] 0.286 µM | [5] 24.1 µM and 11.9 µM | [7] 16.6 µM and 5.79 µM and 22.8 µM | [9] 573 nM and 632 nM | [14] 6.31 µM [middle of 4 runs] | [15] 10.1 µM | [18] 0.304 µM
inactive: [2] | [5] | [7] | [9] | [11] | [12] | [13] | [15] | [17] | [18]

CCOP(=O)(CN(CCO)CCO)OCC
not listed: [18] | [19]
inactive: all other assays above

CCc1ccccc1N
active: [4] 67.2 µM
not listed: [13] | [18] | [20]
inactive: all other assays above
